# Over roughly 9,900 sequences, “r (bound/input frequency ratio)” has its median near 0.7; the highest 2% begin near 6.5. The sample as a whole holds a higher share of the highest values than the screen did.
# B1: ENSMUSG00000043670.217|Diras1|25:29;58:70;94:99;102:106;111:115;225:229 (ssRNA)
# RNA: GGGAGUUCUACAGUCCGACGAUCGCUUCGAUAUCCGCAUGCUAGGAUGGGGUGUUCUUGCACCACUUACACAUCUUAGUGAGACCACAGUGUAAGUGGCCCACACACACACACGGGGGGGGCACCUAGACAUUGUGCACACACUCAUACGCUCACACAUUUCAGGGGUGGGUGACACAGGCCUGUCUGAUGAGCACCAGGUCUGUUCCAGGCUGUGGCAAGCUGGCUCCUGGCUCAGAAGUGACAAAGCUGCAGUACAGAGGCCUCACACACAGGUCAUCACCUCACAGUGGCUACAGACCAGCUCUUGCGGUCGCACUAGUGUGGAAUUCUCGGGUGUCAAGG
# B2: ENSMUSG00000042529.420|Kcnj12|1:11;16:21;25:29;41:51;74:79;236:240 (ssRNA)
# RNA: GGGAGUUCUACAGUCCGACGAUCGCUUCGAUAUCCGCAUGCUACACACACACACAACAACACACAGGCACACGAGGUCCCAGGCACACACAUACUGAAUGUCAGUGGCUUGGGUGCACACACGAGAGAGAGAGAGAGAGAGAGAGAGAGAGAGAGAGAGAGAGAGAGAGAGAGCUGCACAGGAUGAAGCAGCUGCCCUGAGCCCAUCUGGUGCUGUGCACCUGGUCCUUGUCCAGCCGAGGGCCUGGGGGCAGAAGAACACACCAUAGGGAGGCCCUUCAUACGGUGUCUGCCCUAUGUGAGGCUCUUGCGGUCGCACUAGUGUGGAAUUCUCGGGUGUCAAGG
# B3: ENSMUSG00000042529.424|Kcnj12|1:5;17:27;50:55;212:216 (ssRNA)
# RNA: GGGAGUUCUACAGUCCGACGAUCGCUUCGAUAUCCGCAUGCUACACACGAGGUCCCAGGCACACACAUACUGAAUGUCAGUGGCUUGGGUGCACACACGAGAGAGAGAGAGAGAGAGAGAGAGAGAGAGAGAGAGAGAGAGAGAGAGAGCUGCACAGGAUGAAGCAGCUGCCCUGAGCCCAUCUGGUGCUGUGCACCUGGUCCUUGUCCAGCCGAGGGCCUGGGGGCAGAAGAACACACCAUAGGGAGGCCCUUCAUACGGUGUCUGCCCUAUGUGAGGUCAUAGAAUGUUAAAUCUAUUUUACUCUUGCGGUCGCACUAGUGUGGAAUUCUCGGGUGUCAAGG
# B4: ENSMUSG00000042529.426|Kcnj12|5:15;38:43;200:204 (ssRNA)
# RNA: GGGAGUUCUACAGUCCGACGAUCGCUUCGAUAUCCGCAUGCUACAGGCACACACAUACUGAAUGUCAGUGGCUUGGGUGCACACACGAGAGAGAGAGAGAGAGAGAGAGAGAGAGAGAGAGAGAGAGAGAGAGAGAGCUGCACAGGAUGAAGCAGCUGCCCUGAGCCCAUCUGGUGCUGUGCACCUGGUCCUUGUCCAGCCGAGGGCCUGGGGGCAGAAGAACACACCAUAGGGAGGCCCUUCAUACGGUGUCUGCCCUAUGUGAGGUCAUAGAAUGUUAAAUCUAUUUUAAACGGUGAAACUCUCUUGCGGUCGCACUAGUGUGGAAUUCUCGGGUGUCAAGG
# B5: ENSMUSG00000042529.419|Kcnj12|1:17;22:27;31:35;47:57;80:85;242:246 (ssRNA)
# RNA: GGGAGUUCUACAGUCCGACGAUCGCUUCGAUAUCCGCAUGCUACACACACACACACACACAACAACACACAGGCACACGAGGUCCCAGGCACACACAUACUGAAUGUCAGUGGCUUGGGUGCACACACGAGAGAGAGAGAGAGAGAGAGAGAGAGAGAGAGAGAGAGAGAGAGAGAGAGCUGCACAGGAUGAAGCAGCUGCCCUGAGCCCAUCUGGUGCUGUGCACCUGGUCCUUGUCCAGCCGAGGGCCUGGGGGCAGAAGAACACACCAUAGGGAGGCCCUUCAUACGGUGUCUGCCCUAUCUCUUGCGGUCGCACUAGUGUGGAAUUCUCGGGUGUCAAGG
# B6: ENSMUSG00000042529.427|Kcnj12|1:9;32:37;194:198 (ssRNA)
# RNA: GGGAGUUCUACAGUCCGACGAUCGCUUCGAUAUCCGCAUGCUACACACAUACUGAAUGUCAGUGGCUUGGGUGCACACACGAGAGAGAGAGAGAGAGAGAGAGAGAGAGAGAGAGAGAGAGAGAGAGAGAGCUGCACAGGAUGAAGCAGCUGCCCUGAGCCCAUCUGGUGCUGUGCACCUGGUCCUUGUCCAGCCGAGGGCCUGGGGGCAGAAGAACACACCAUAGGGAGGCCCUUCAUACGGUGUCUGCCCUAUGUGAGGUCAUAGAAUGUUAAAUCUAUUUUAAACGGUGAAACUGGAGAACUCUUGCGGUCGCACUAGUGUGGAAUUCUCGGGUGUCAAGG
# B7: ENSMUSG00000042529.425|Kcnj12|11:21;44:49;206:210 (ssRNA)
# RNA: GGGAGUUCUACAGUCCGACGAUCGCUUCGAUAUCCGCAUGCUAAGGUCCCAGGCACACACAUACUGAAUGUCAGUGGCUUGGGUGCACACACGAGAGAGAGAGAGAGAGAGAGAGAGAGAGAGAGAGAGAGAGAGAGAGAGAGCUGCACAGGAUGAAGCAGCUGCCCUGAGCCCAUCUGGUGCUGUGCACCUGGUCCUUGUCCAGCCGAGGGCCUGGGGGCAGAAGAACACACCAUAGGGAGGCCCUUCAUACGGUGUCUGCCCUAUGUGAGGUCAUAGAAUGUUAAAUCUAUUUUAAACGGUCUCUUGCGGUCGCACUAGUGUGGAAUUCUCGGGUGUCAAGG
# B8: ENSMUSG00000042529.422|Kcnj12|4:9;13:17;29:39;62:67;224:228 (ssRNA)
# RNA: GGGAGUUCUACAGUCCGACGAUCGCUUCGAUAUCCGCAUGCUAACAACACACAGGCACACGAGGUCCCAGGCACACACAUACUGAAUGUCAGUGGCUUGGGUGCACACACGAGAGAGAGAGAGAGAGAGAGAGAGAGAGAGAGAGAGAGAGAGAGAGAGAGCUGCACAGGAUGAAGCAGCUGCCCUGAGCCCAUCUGGUGCUGUGCACCUGGUCCUUGUCCAGCCGAGGGCCUGGGGGCAGAAGAACACACCAUAGGGAGGCCCUUCAUACGGUGUCUGCCCUAUGUGAGGUCAUAGAAUGUUCUCUUGCGGUCGCACUAGUGUGGAAUUCUCGGGUGUCAAGG
# B9: ENSMUSG00000042529.423|Kcnj12|7:11;23:33;56:61;218:222 (ssRNA)
# RNA: GGGAGUUCUACAGUCCGACGAUCGCUUCGAUAUCCGCAUGCUAGUGAGGCACACGAGGUCCCAGGCACACACAUACUGAAUGUCAGUGGCUUGGGUGCACACACGAGAGAGAGAGAGAGAGAGAGAGAGAGAGAGAGAGAGAGAGAGAGAGAGAGCUGCACAGGAUGAAGCAGCUGCCCUGAGCCCAUCUGGUGCUGUGCACCUGGUCCUUGUCCAGCCGAGGGCCUGGGGGCAGAAGAACACACCAUAGGGAGGCCCUUCAUACGGUGUCUGCCCUAUGUGAGGUCAUAGAAUGUUAAAUCUCUCUUGCGGUCGCACUAGUGUGGAAUUCUCGGGUGUCAAGG
# B10: ENSMUSG00000042529.421|Kcnj12|1:5;10:15;19:23;35:45;68:73;230:234 (ssRNA)
# RNA: GGGAGUUCUACAGUCCGACGAUCGCUUCGAUAUCCGCAUGCUACACACAACAACACACAGGCACACGAGGUCCCAGGCACACACAUACUGAAUGUCAGUGGCUUGGGUGCACACACGAGAGAGAGAGAGAGAGAGAGAGAGAGAGAGAGAGAGAGAGAGAGAGAGAGCUGCACAGGAUGAAGCAGCUGCCCUGAGCCCAUCUGGUGCUGUGCACCUGGUCCUUGUCCAGCCGAGGGCCUGGGGGCAGAAGAACACACCAUAGGGAGGCCCUUCAUACGGUGUCUGCCCUAUGUGAGGUCAUAGCUCUUGCGGUCGCACUAGUGUGGAAUUCUCGGGUGUCAAGG
# Molecular target: TDP-43 (Homo sapiens, UniProt Q13148 1-414)
# Assay: RNA Bind-n-Seq with designed 260-mer pool; 25 mM Tris-HCl, 150 mM KCl, 3 mM MgCl2, BSA (printed 500 mg/mL), 20 units/mL SUPERase IN; pH not stated; 500 nM RNA pool, 1 h, 4 C; TDP-43 5, 50, 500 nM; high values mean tight binding
# Details: protein: recombinant; tags: SBP (GST cleaved off with PreScission; pGEX-GST-SBP)
# Summary of the method: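 Recombinant SBP-tagged TDP-43 at 5, 50 or 500 nM was captured on streptavidin beads, then incubated 1 h at 4 °C with 500 nM of an in vitro-transcribed 260-nt 3′ UTR oligo pool in 25 mM Tris-HCl, 150 mM KCl, 3 mM MgCl2, BSA and SUPERase IN. Bound RNA was washed, eluted with biotin, reverse transcribed, PCR-amplified and sequenced. Binding is R, each oligo's mapped-read-normalized abundance in the bound sample divided by its abundance in input. Duplicates used two independent protein batches.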
# TDP-43, sequence (Q13148 whole entry): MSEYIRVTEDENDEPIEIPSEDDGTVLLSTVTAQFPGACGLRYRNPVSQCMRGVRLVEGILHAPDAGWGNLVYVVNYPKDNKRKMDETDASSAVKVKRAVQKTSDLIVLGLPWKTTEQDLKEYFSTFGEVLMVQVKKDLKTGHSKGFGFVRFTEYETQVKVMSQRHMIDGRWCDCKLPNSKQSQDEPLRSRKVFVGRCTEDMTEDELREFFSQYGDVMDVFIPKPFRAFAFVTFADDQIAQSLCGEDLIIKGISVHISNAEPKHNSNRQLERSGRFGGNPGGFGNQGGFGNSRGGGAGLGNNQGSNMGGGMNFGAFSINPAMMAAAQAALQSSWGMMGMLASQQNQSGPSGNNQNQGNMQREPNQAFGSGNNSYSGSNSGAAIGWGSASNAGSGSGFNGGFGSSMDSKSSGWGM
row,Binder,binding signal
1,B1,0.883 R (bound/input frequency ratio)
2,B2,4.97 R (bound/input frequency ratio)
3,B3,6.55 R (bound/input frequency ratio)
4,B4,5.67 R (bound/input frequency ratio)
5,B5,6.45 R (bound/input frequency ratio)
6,B6,5.49 R (bound/input frequency ratio)
7,B7,6.2 R (bound/input frequency ratio)
8,B8,6.32 R (bound/input frequency ratio)
9,B9,7.58 R (bound/input frequency ratio)
10,B10,7.21 R (bound/input frequency ratio)
